The values that follow come from article PMC7862700, “An all-to-all approach to the identification of sequence-specific readers for epigenetic DNA modifications on cytosine”.

Holding throughout (assay): DAPPL (digital affinity profiling via proximity ligation, sequencing); 10 mM Tris-HCl pH 7.5, 50 mM NaCl, 1 mM DTT, 4% glycerol, room temperature, 30 min; GST-TFs on glutathione beads, 16-mer random dsDNA library, 0.1% formaldehyde crosslink after washing; high values mean tight binding
Assay [1] has as its target T1, FEV (Homo sapiens, UniProt Q99581 1-238).
T1 sequence: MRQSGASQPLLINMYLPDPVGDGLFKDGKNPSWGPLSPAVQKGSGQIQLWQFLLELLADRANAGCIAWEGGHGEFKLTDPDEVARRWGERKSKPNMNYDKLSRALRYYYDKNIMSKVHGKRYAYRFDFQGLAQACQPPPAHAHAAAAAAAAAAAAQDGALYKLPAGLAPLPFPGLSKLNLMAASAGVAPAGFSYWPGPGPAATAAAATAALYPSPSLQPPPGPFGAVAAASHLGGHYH
The following applies: protein: recombinant; tags: N-terminal GST; dsDNA, one strand shown. Summed up: (§1)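 Human transcription factors carrying a GST fusion were produced in yeast, bound to glutathione beads, tagged with DNA barcodes and pooled together with a tag-only sample. Each pool was held with 200 nmole of a random double-stranded 16-mer DNA library in Tris/NaCl/DTT/glycerol buffer for 30 min at room temperature, then washed, crosslinked in 0.1% formaldehyde, proximity-ligated with BsaI/T4 ligase (1 h, 37 °C), PCR-amplified and sequenced on an Illumina NextSeq500. Binding signal is the read frequency of each hexamer for a given factor divided by its frequency in the tag-only sample.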

The target of assay [2] is ETV5 (Homo sapiens, UniProt P41161 1-510). The following applies: protein: recombinant; tags: N-terminal GST; dsDNA, one strand shown. Summed up: as §1
Sequence of ETV5 (P41161 whole entry): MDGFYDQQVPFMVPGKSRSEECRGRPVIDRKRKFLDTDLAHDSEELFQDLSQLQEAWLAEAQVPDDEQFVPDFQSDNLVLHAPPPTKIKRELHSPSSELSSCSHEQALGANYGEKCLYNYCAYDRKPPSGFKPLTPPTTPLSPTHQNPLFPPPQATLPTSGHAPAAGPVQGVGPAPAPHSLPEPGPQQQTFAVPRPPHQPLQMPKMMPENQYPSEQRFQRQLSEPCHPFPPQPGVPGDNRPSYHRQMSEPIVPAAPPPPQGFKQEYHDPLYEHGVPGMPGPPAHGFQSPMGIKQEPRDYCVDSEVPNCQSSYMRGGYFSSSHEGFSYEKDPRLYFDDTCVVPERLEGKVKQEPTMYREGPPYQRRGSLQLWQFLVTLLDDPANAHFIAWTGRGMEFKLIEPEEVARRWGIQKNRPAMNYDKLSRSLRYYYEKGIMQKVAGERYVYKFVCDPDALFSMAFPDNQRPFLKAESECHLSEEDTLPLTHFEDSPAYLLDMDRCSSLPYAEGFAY
Assay [3] concerns the target HSF1 (Homo sapiens, UniProt Q00613 1-529). The following applies: protein: recombinant; tags: N-terminal GST; chain copies: 3; dsDNA, one strand shown. Summed up:
as §1

Assay [4] has as its target T2, SPIC (Homo sapiens, UniProt Q8N5J4 1-248).
T2 sequence: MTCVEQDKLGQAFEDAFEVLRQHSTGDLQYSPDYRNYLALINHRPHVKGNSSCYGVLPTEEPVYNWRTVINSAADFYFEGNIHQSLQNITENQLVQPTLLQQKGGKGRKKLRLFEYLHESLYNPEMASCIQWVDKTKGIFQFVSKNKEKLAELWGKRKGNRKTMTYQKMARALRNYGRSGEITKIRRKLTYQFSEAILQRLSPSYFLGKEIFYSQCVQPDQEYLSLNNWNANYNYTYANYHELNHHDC
The following applies: protein: recombinant; tags: N-terminal GST; dsDNA, one strand shown. Summed up:
as §1

The target of assay [5] is ELF4 (Homo sapiens, UniProt Q99607 1-663). The following applies: protein: recombinant; tags: N-terminal GST; dsDNA, one strand shown. Summed up: as §1
Sequence of ELF4 (Q99607 whole entry): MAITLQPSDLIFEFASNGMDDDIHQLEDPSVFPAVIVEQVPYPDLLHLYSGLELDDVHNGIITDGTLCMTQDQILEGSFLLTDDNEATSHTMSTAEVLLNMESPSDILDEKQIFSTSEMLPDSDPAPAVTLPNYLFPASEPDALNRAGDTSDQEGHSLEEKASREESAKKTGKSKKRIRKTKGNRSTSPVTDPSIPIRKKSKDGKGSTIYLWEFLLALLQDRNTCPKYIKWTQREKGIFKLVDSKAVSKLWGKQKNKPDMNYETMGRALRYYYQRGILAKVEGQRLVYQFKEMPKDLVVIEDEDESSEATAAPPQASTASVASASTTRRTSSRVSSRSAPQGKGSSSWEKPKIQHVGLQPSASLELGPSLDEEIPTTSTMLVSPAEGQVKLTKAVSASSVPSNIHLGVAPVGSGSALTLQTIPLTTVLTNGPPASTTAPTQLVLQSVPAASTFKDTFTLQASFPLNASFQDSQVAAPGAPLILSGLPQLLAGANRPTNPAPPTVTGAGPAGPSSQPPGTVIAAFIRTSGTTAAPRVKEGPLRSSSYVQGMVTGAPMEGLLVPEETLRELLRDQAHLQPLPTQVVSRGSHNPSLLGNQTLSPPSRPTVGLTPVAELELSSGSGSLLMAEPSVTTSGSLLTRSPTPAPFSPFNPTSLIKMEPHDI
Assay [6] addresses T3, ELK4 (Homo sapiens, UniProt P28324-2 1-405).
T3 sequence: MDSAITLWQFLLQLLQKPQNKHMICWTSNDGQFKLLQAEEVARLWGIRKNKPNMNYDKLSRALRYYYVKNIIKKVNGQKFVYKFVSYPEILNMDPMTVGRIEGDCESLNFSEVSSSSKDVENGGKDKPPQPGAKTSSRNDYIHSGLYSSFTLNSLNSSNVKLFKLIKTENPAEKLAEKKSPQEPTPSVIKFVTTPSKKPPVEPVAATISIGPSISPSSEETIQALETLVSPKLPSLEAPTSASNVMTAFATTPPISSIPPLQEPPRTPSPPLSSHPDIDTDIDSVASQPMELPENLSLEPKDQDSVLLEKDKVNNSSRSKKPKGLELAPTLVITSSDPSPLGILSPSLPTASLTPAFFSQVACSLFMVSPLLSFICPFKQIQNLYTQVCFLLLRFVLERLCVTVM
The following applies: protein: recombinant; tags: N-terminal GST; dsDNA, one strand shown. Summed up: as §1

Assay [7] has as its target T4, ETV2 (Homo sapiens, UniProt O00321 1-342).
T4 sequence: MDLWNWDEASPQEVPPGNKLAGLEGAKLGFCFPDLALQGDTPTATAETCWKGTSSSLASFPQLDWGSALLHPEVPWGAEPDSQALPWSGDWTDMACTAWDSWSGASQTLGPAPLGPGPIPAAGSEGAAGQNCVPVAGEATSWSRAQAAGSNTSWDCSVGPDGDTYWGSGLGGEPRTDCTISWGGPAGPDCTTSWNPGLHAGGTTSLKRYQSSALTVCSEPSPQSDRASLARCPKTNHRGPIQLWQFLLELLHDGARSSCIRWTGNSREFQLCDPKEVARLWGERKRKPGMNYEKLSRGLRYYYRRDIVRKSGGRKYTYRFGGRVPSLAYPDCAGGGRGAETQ
The following applies: protein: recombinant; tags: N-terminal GST; dsDNA, one strand shown. Summed up: as §1

Assay [8] has as its target T5, ELF3 (Homo sapiens, UniProt P78545 1-371).
T5 sequence: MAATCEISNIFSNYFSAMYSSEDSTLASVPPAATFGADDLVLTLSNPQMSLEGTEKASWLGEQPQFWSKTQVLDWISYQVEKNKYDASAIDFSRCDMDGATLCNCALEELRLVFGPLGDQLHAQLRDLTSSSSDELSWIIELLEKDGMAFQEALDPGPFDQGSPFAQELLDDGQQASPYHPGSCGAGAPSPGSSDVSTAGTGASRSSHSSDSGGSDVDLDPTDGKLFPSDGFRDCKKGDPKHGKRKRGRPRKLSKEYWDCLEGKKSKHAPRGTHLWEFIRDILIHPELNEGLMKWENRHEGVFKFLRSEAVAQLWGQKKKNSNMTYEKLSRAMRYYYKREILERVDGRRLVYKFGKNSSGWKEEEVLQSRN
The following applies: protein: recombinant; tags: N-terminal GST; dsDNA, one strand shown. Summed up: as §1

In assay [9] the target is CRX (Homo sapiens, UniProt O43186 1-299). The following applies: protein: recombinant; tags: N-terminal GST; dsDNA, one strand shown. Summed up: as §1
Sequence of CRX (O43186 whole entry): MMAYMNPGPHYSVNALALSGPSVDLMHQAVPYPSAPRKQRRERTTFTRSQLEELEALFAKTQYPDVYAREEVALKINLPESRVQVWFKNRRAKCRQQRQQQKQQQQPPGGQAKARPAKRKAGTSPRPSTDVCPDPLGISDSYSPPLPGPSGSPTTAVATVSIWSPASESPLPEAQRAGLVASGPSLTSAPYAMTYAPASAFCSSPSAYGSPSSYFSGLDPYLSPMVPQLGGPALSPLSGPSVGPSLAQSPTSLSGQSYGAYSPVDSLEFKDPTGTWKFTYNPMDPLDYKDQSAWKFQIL
Assay [10] deals with ETV1 (Homo sapiens, UniProt P50549 1-477). The following applies: protein: recombinant; tags: N-terminal GST; dsDNA, one strand shown. Summed up: as §1
Sequence of ETV1 (P50549 whole entry): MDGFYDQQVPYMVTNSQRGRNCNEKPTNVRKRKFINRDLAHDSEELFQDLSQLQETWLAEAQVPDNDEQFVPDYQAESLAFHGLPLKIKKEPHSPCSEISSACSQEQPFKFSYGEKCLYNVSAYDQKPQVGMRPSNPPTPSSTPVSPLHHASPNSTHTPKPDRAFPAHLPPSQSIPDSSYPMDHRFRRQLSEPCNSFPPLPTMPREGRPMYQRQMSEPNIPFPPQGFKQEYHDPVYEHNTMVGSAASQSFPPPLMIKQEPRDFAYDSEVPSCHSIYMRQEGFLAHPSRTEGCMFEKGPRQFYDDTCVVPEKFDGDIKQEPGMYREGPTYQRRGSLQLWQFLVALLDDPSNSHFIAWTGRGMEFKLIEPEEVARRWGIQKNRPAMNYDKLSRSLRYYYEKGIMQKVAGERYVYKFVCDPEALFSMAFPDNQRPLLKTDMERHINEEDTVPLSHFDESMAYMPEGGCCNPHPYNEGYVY
Assay [11] has as its target T6, ERF (Homo sapiens, UniProt P50548 1-548).
T6 sequence: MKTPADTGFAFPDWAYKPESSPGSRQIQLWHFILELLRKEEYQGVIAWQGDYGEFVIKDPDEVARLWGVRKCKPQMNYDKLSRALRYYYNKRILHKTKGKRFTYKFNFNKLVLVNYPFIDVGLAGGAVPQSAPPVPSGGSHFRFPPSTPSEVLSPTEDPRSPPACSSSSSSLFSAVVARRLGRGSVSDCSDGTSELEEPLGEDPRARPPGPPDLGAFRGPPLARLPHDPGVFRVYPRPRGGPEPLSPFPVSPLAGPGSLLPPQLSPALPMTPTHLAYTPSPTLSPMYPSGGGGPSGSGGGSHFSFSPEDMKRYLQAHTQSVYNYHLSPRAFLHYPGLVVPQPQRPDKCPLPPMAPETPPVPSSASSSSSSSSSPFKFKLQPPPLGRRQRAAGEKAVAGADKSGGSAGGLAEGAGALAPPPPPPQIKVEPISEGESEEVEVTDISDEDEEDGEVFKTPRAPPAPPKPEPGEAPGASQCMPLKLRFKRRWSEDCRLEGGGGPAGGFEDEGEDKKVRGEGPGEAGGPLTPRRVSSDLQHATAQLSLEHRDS
The following applies: protein: recombinant; tags: N-terminal GST; dsDNA, one strand shown. Summed up: as §1

The target of assay [12] is T7, ETV3L (Homo sapiens, UniProt Q6ZN32 1-361).
T7 sequence: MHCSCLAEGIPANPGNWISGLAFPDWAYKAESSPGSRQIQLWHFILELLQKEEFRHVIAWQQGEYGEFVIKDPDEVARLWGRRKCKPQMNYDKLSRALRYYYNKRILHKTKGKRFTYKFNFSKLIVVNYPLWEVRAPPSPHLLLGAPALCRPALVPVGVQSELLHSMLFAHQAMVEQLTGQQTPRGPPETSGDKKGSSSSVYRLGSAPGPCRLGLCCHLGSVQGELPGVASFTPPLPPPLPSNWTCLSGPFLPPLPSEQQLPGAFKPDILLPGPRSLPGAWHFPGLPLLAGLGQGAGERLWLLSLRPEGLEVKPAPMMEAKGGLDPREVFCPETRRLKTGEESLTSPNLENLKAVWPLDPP
The following applies: protein: recombinant; tags: N-terminal GST; dsDNA, one strand shown. Summed up: as §1

The target of assay [13] is T8, ETS2 (Homo sapiens, UniProt P15036 1-469).
T8 sequence: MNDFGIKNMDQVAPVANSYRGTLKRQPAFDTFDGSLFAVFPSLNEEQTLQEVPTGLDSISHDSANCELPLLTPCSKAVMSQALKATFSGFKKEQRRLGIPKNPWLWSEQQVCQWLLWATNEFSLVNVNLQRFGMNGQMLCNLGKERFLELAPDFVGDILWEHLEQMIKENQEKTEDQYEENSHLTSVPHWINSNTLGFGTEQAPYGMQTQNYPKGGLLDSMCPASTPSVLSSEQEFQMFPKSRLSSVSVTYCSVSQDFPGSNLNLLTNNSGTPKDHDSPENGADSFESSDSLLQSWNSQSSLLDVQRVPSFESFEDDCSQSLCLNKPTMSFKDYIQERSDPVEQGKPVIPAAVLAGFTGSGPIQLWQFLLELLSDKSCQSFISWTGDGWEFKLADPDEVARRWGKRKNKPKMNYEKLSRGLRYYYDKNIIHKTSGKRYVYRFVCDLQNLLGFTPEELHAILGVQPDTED
The following applies: protein: recombinant; tags: N-terminal GST; dsDNA, one strand shown. Summed up: as §1

The target of assay [14] is T9, SPDEF (Homo sapiens, UniProt O95238 1-335).
T9 sequence: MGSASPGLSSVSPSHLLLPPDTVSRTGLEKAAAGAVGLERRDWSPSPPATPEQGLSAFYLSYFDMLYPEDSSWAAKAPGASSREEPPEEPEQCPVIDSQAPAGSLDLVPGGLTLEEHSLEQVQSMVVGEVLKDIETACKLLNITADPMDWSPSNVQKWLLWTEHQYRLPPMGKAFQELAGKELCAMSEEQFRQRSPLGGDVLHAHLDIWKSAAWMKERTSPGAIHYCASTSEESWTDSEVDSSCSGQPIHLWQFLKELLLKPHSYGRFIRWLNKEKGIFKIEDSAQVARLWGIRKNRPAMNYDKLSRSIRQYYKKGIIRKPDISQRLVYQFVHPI
The following applies: protein: recombinant; tags: N-terminal GST; dsDNA, one strand shown. Summed up:
as §1

The target of assay [15] is T10, ETV7 (Homo sapiens, UniProt Q9Y603 1-341).
T10 sequence: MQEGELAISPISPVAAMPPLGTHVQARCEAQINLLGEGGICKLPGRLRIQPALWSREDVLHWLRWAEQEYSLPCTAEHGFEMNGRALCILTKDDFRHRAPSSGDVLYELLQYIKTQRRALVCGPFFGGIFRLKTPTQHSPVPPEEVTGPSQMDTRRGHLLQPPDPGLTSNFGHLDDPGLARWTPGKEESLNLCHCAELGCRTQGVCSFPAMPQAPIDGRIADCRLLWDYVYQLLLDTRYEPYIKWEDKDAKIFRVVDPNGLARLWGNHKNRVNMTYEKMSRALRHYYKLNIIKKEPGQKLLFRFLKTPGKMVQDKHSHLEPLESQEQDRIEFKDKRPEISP
The following applies: protein: recombinant; tags: N-terminal GST; dsDNA, one strand shown. Summed up:
as §1

The target in assay [16] is T11, ELF5 (Homo sapiens, UniProt Q9UKW6-2 1-255).
T11 sequence: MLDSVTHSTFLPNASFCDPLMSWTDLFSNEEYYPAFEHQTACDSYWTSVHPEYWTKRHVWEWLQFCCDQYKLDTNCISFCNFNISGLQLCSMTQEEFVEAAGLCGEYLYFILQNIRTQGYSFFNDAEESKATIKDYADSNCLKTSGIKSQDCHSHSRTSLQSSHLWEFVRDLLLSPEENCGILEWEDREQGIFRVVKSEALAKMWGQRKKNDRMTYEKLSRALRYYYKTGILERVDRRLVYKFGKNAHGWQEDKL
The following applies: protein: recombinant; tags: N-terminal GST; dsDNA, one strand shown. Summed up:
as §1

In assay [17] the target is T12, ETV3 (Homo sapiens, UniProt P41162-2 1-143).
T12 sequence: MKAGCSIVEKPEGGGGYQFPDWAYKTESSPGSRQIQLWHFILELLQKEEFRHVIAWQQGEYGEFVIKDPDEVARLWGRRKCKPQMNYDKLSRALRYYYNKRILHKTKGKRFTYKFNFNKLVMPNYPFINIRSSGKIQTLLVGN
The following applies: protein: recombinant; tags: N-terminal GST; dsDNA, one strand shown. Summed up:
as §1

Assay [18] addresses ETV6 (Homo sapiens, UniProt P41212 1-452). The following applies: protein: recombinant; tags: N-terminal GST; dsDNA, one strand shown. Summed up:
as §1

Sequence of ETV6 (P41212 whole entry): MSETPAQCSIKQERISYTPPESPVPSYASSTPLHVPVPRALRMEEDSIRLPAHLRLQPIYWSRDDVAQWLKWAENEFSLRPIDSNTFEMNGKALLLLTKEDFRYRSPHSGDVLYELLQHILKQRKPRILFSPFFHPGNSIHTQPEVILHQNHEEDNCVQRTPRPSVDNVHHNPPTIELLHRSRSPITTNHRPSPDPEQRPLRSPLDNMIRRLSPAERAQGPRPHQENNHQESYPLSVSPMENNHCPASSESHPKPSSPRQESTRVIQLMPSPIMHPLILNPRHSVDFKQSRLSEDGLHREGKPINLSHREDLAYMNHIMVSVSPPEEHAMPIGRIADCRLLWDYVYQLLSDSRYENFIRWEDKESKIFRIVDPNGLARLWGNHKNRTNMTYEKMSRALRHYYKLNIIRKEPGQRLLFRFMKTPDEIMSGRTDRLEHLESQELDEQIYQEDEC
Sequence of HSF1 (Q00613 whole entry): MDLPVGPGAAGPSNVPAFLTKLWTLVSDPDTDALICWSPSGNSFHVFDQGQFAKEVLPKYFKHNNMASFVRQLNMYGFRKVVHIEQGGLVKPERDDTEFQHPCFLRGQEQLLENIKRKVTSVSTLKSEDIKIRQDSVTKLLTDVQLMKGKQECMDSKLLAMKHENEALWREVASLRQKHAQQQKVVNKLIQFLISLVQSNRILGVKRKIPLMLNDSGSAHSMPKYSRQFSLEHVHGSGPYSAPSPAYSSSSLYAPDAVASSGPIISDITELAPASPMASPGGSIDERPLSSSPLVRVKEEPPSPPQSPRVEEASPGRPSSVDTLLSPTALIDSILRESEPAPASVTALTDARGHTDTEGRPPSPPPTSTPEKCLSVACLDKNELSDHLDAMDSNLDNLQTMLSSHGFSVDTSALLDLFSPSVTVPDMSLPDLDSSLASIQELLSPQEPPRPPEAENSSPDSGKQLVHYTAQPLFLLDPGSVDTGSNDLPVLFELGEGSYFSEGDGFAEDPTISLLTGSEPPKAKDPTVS

Take AAAGTA: the binding signal in [1] is 1.11 fold enrichment (6-mer frequency, TF over GST control); in [2] it was 1.09 fold enrichment (6-mer frequency, TF over GST control); in assay [3], 1.29 fold enrichment (6-mer frequency, TF over GST control); in assay [4] it was 1.04 fold enrichment (6-mer frequency, TF over GST control); in assay [5], 1.17 fold enrichment (6-mer frequency, TF over GST control); in assay [6] it was 1.13 fold enrichment (6-mer frequency, TF over GST control). Further, the binding signal in assay [7] is 1.11 fold enrichment (6-mer frequency, TF over GST control); in assay [8], 1.11 fold enrichment (6-mer frequency, TF over GST control); in assay [9] it was 1.35 fold enrichment (6-mer frequency, TF over GST control); in assay [10] it was 1.18 fold enrichment (6-mer frequency, TF over GST control); in assay [11], 1.11 fold enrichment (6-mer frequency, TF over GST control); in [12], 1.18 fold enrichment (6-mer frequency, TF over GST control). The binding signal was 1.17 fold enrichment (6-mer frequency, TF over GST control) in assay [13]; 1.13 fold enrichment (6-mer frequency, TF over GST control) in assay [14]; 1.21 fold enrichment (6-mer frequency, TF over GST control) in [15]; 1.18 fold enrichment (6-mer frequency, TF over GST control) in assay [16]; 1.14 fold enrichment (6-mer frequency, TF over GST control) in assay [17]; 1.15 fold enrichment (6-mer frequency, TF over GST control) in [18].
